Bioassay records (PubChem BioAssay)
HP1b binding inh = HTS for Inhibitors of HP1-beta Chromodomain Interactions with Methylated Histone Tails; Chromobox protein homolog 1 (Homo sapiens), P83916; AlphaScreen HP1-beta / biotin-H3K9me3 peptide binding; Potency, µM (highest dose often 114 µM), for the others: top-dose activity change, negative = inhibition, actives largely listed as inhibitors; 390,000 compounds, 0.56% hits; AID 540317, 2011; note: nearly all actives have a fitted effect of over 70% in size
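AlphaScreen: HP1-beta (50 nM) preformed 30 min with biotin-H3(1-18)K9me3 peptide (50 nM) in PBS pH 7.4, 0.01% Tween-20. Compound added for 30 min at RT, then streptavidin donor/nickel chelate acceptor beads (10 ug/mL) for 30 min.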
G9a inh = qHTS Assay for Inhibitors of Histone Lysine Methyltransferase G9a; 350,000 compounds, 8.8% hits; Potency, µM (titrated, usually from 102 µM), inactives show at the top dose activity, negative = inhibition, hits mostly inhibitors; G9a H3K9 monomethylation, AlphaScreen, 2 h; Histone-lysine N-methyltransferase EHMT2 (Homo sapiens), Q96KQ7; note: % is set by controls: 0 for no effect and ±100 for the full control effect; nearly all actives have a fitted effect of over 75% in size
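Signal arises when biotinylated H3K9 peptide, once monomethylated, bridges streptavidin donor and antibody-captured acceptor beads. Enzyme at 20 nM was preincubated 15 min with test compounds; peptide 500 nM and SAM 20 uM then reacted for 2 h.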
Sfp inh = qHTS Assay for Inhibitors of Bacillus subtilis Sfp phosphopantetheinyl transferase (PPTase); 4'-phosphopantetheinyl transferase ffp (Bacillus subtilis), Q9F4F7; Biochemical Sfp PPTase activity, qHTS; Potency, µM, without a hit: largest response in the series, negative = inhibition, actives largely listed as inhibitors; 310,000 compounds, 3.5% hits;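 note: the enzyme is Sfp with the accession as filed and its product quenches rhodamine fluorescence; 0% = enzyme reaction without inhibitor and -100% = no enzyme wells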
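Reaction rates are the 30-min fluorescence difference (ex 525, em 598 nm) in wells containing 15 nM Sfp, 5 uM rhodamine-CoA and 12.5 uM BHQ-2-YbbR at pH 7.6 with 10 mM MgCl2.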
JMJD2A Tudor = qHTS Assay for Inhibitors of JMJD2A-Tudor Domain. AlphaScreen JMJD2A-Tudor / H3K4me3 peptide binding. Potency, µM (series often up to 114 µM), inactives show at the highest dose activity change, negative = inhibition, hits mostly inhibitors. 390,000 compounds, 4.4% hits; note: % is set by controls: 0 for no effect and ±100 for the full control effect; nearly all actives have a fitted effect of over 50% in size
L3MBTL1 inh = qHTS Assay for the Inhibitors of L3MBTL1. Lethal(3)malignant brain tumor-like protein 1 (Homo sapiens), Q9Y468. AlphaScreen L3MBTL1–H3K9me1 peptide binding. Potency, µM (doses to about 57.1 µM), for inactives: at the highest dose activity, negative = inhibition, most hits filed as inhibitors. 230,000 compounds, 0.66% hits; note: % is set by controls: 0 for no effect and ±100 for the full control effect; nearly all actives have a fitted effect of over 60% in size
Target sequence (Q9Y468 whole entry, looked up): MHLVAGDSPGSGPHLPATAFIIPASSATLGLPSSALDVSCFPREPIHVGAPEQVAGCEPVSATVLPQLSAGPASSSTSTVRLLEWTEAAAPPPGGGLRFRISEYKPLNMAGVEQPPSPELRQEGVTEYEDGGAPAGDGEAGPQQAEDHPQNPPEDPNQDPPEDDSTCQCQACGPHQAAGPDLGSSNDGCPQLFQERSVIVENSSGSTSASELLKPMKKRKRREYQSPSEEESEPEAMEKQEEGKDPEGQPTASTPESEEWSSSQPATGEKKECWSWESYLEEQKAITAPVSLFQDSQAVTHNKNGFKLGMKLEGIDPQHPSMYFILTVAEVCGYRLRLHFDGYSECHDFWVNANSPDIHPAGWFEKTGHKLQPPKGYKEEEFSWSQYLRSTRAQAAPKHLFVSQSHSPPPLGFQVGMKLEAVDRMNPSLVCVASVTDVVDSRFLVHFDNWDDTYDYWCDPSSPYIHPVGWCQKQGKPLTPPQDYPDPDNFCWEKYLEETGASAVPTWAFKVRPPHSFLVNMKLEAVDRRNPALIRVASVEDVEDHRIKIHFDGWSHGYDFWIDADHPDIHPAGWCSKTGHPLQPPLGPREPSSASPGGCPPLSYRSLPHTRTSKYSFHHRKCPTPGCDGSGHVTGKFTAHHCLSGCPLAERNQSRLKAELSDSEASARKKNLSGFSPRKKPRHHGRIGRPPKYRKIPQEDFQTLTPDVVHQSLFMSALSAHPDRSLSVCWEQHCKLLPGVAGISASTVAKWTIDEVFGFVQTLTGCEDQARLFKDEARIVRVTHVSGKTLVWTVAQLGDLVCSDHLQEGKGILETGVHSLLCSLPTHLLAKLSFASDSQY
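L3MBTL1 (50 nM) pre-complexed 30 min with biotinylated H3(1-15)K9me1 peptide (75 nM), then compounds added for 30 min at room temperature; AlphaScreen streptavidin donor/nickel chelate acceptor beads (10 ug/mL final) read after 30 min dark incubation.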
BAZ2B block = qHTS Assay for Inhibitors of BAZ2B; Potency, µM (series often up to 114 µM), without a hit: at the top dose activity change, negative = inhibition, usual class: inhibitors; Bromodomain adjacent to zinc finger domain protein 2B (Homo sapiens), Q9UIF8; 360,000 compounds, 4.4% hits; AlphaScreen BAZ2B-H3K14Ac peptide displacement; note: % is set by controls: 0 for no effect and ±100 for the full control effect; nearly all actives have a fitted effect of over 60% in size
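Compounds, titrated to a top concentration of 110 uM, were incubated 30 min at room temperature with preformed BAZ2B/acetyl-K14 H3 peptide complex (50 nM each). Proximity signal was measured by AlphaScreen after 20 min with beads.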
* marks the source's active call; other numbers are inactive results; ? = inconclusive; nt = no result given; ! = not confirmed by another sample; [ ] = dose if it differs, or a comment. Only some compounds are listed: those with a hit (about 12% of all), similar ones and a draw of the others. Calls come from the whole dose curve; as a rule, active = well fitted curve in the direction sought with a large enough effect; inconclusive = small, poorly fitted or top-dose-only effect, or another doubt; inactive = no such curve, though single readings can be large; an effect the other way counts as inactive or inconclusive. Potency is the fitted concentration of half-maximal effect.

SMILES	HP1b binding inh	G9a inh	Sfp inh	JMJD2A Tudor	L3MBTL1 inh	BAZ2B block
N#Cc1cc([N+](=O)[O-])ccc1NC(=O)COC(=O)C1CCC(=O)N1 (stereo unspecified)	19%	nt	nt	-11%	-8%	nt
CCN1CCN(CCCN(Cc2ccco2)C(=S)Nc2ccc(Cl)c(C)c2)CC1	10%	?	13%	-18%	7%	-20%
CCOC(=O)c1c(NC(=O)c2cc(OC)c(OC)c(OC)c2)sc2c1CCCC2	42%	-4%[59 µM]	nt	-16%	nt	2%
Cn1c(CN2CCOCC2)nc2cc(NC(=O)COc3ccccc3)ccc21	-19%	-2%	22%	56µM*	5%	-14%
CC(=O)Oc1ccccc1-n1c(C)nc(=O)c(-c2ccccc2)c1C	21%	-1%[12.7 µM]	3%	-4%	8%	4%
CC1CCCC(C)N1C(=O)COC(=O)/C=C/c1ccc(Br)o1 (stereo unspecified)	?	nt	nt	20µM*	?	nt
Cn1c(SCC(=O)c2ccccc2)nnc1-c1cccnc1	22%	-9%[59 µM]	-8%	-15%	4%	-30%
O=C(CSc1nnc(-c2ccc(OC(F)F)cc2)o1)NC(=O)NCc1ccco1	10%	?	6%	?	?	50µM*
CCc1ccc(C(=O)NNc2ccc(S(N)(=O)=O)cc2)cc1	16%	22µM*	-1%	-7%	nt	0%
Cc1ccc(/C(O)=C2/C(=O)C(=O)OC2c2ccc(Cl)cc2)cc1 (stereo unspecified)	-8%	?	2%	79µM*	-3%	-29%[57.1 µM]
CCCCN(CCCC)S(=O)(=O)c1ccc2oc(C(=O)NCc3ccccc3)c(C)c2c1	42%	-3%[59 µM]	nt	-4%	nt	8%
O=C(CCN1CCC(c2ccccc2)C1)c1ccccc1 (stereo unspecified)	31%	nt	-7%	-24%	2%	?
CCCN1CCC(=O)NC1=S	23%	nt	nt	-3%	nt	nt
Cc1ccc(C)c(N2CCN(CCCNC(=O)c3cnn(-c4ccc(F)cc4)c3C3CCN(C(=O)OC(C)(C)C)CC3)CC2)c1	9%	?	nt	?	nt	-22%[57.1 µM]
COc1ccc(Nc2nc(C#N)nc(NC3CCCC3)n2)cc1	nt	nt	nt	-29%	nt	nt
O=c1cc(-c2ccccc2)oc2cc(O)c(O)c(O)c12	-10%	nt	28µM*!	?	16µM*	nt
O=C(/C(C=Nc1cccc(C(F)(F)F)c1)=C(/O)c1ccco1)C(F)(F)F	32%	?	-4%	-14%	8%	?
O=C(NC(=S)N1CCN(c2ccccn2)CC1)c1ccccc1	12%	40µM*	-4%	-14%	-4%	-8%
C#CCOCCOCCOCCNc1nc(N2CCN(C(=O)[C@H](C(C)C)n3cc(CCO)nn3)CC2)nc(N2CCN(C(=O)[C@H](Cc3ccc(O)cc3)n3cc(CCO)nn3)CC2)n1	35%	nt	nt	-18%	nt	nt
O=S1(=O)C=C(SCCN2CCCCC2)c2ccccc21	37%	50µM*	16%	13%	-7%	-8%
Clc1cccc(Cl)c1CSc1nnc([C@@H]2CCCN2)o1	56%	2%	15%	-11%	-6%	-19%
O=C(COC(=O)c1ccccc1OC(F)F)Nc1ccc2[nH]c(=O)[nH]c2c1	11%	40µM*	nt	-19%	13%	-6%
CC(C#N)Sc1nnc(-c2ccccc2F)n1C1CC1 (stereo unspecified)	17%	16%	11%	4%	nt	-18%
Nc1n[nH]c(C2CC2)c1N=Nc1ccc(Cl)cc1	-16%	50µM*	17%	45µM*	-7%	?
Cc1ccc(S(=O)(=O)NCCC(=O)NCC(=O)Nc2c(C)cccc2C)cc1C	2%	-6%	nt	-8%	10%	-4%
SMILES	HP1b binding inh	G9a inh	Sfp inh	JMJD2A Tudor	L3MBTL1 inh	BAZ2B block
COc1ccc(C2=NN(c3nc(C(=O)O)cs3)C(O)(C(F)(F)F)C2)c(OC)c1 (stereo unspecified)	73%	-28%	-5%	1%	-23%	50µM*
Cc1cccn2c(=O)c(/C=C(\C#N)S(=O)(=O)c3ccccc3)c(N3CCN(C)CC3)nc12	-1%	?	2%	-25%	-5%	-33%
Cc1nonc1C(=O)N/N=C/c1ccc(O)c(O)c1	-31%	45µM*	-6%	7.1µM*	0%	-36%
CCOC(=O)CSc1nnc(Cc2ccc(OC)cc2)n1-c1ccccc1	34%	7.9µM*	2%	45µM*	nt	8%
Nc1c(C=C2C=CC(=O)C=C2)c(=O)nc2sc(CC(=O)N3CCCCC3)nn12	14%	?	9%	-21%	nt	?
CCc1ccc(NC(=O)CCn2cnc3ccccc3c2=O)cc1	-9%[57 µM]	-30%[59 µM]	nt	79µM*	nt	-28%
C=CCc1ccc(OCCCOc2ccc(C)c(C)c2)c(OC)c1	155%	275%	1%	123%	nt	177%
CCCCCC(=O)Nc1cccc(C2=NOC3(C2)C[C@H](C(N)=O)N(C(=O)c2ccccc2)C3)c1 (stereo partly specified)	38%	-11%[59 µM]	14%	-32%	nt	-18%
C/C(=N\Nc1nc2ccccc2s1)c1ccc(Br)s1	-11%	35µM*	9%	?	-2%	?
O=C(CCCCCN1C(=O)[C@@H]2Cc3ccccc3CN2C1=O)Nc1ccccc1Cl	39%	-5%	21%	11%	nt	-7%
COc1ccccc1N1CCN(C2CCCCC2NS(=O)(=O)c2ccc(Cl)cc2)CC1 (stereo unspecified)	5%	-8%	-5%	?	nt	?
COc1ccc(-n2c(SCC(=O)N3CCCCC3C)nnc2-c2cccnc2)cc1 (stereo unspecified)	58%	40µM*	?	4%	0%	16%
CSCCC(NC(=O)c1ccccc1Cl)C(=O)Nc1ccncc1 (stereo unspecified)	21%	40µM*	nt	-14%	-7%	9%
O=C(Nc1cccnc1)c1ccc(NS(=O)(=O)c2cc([N+](=O)[O-])ccc2Cl)cc1	20%	50µM*	-23%	-17%	-25%	79µM*
Cc1cc(NS(=O)(=O)c2ccc(NC(=O)COc3ccccc3Br)cc2)no1	19%	4%[59 µM]	nt	-15%	nt	-2%
COc1ccc(CN2CCN(Cc3cccc(F)c3)CC2)cc1OC	?	-11%[2.33 µM]	?	3.2µM*	nt	22µM*
